In the library only some 4.3% were active in any assay of this set; here they are far more common.
esBAF inh – Bmi1 luciferase reporter increase in mESCs, primary screen, esBAF inhibitor project, mouse ES cells, Bmi1 luciferase knock-in, single point. 350,000 compounds, 2% hits. reporter increase, % at 12.5 µM. 24 h; 100% = twice the neutral-well signal; in the data active = activation above about 40%; inconclusive = no clear call, values can overlap the other calls;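 note: 0% = median of the plate's neutral control wells and 100% = double that signal; a rise in the Bmi1 reporter signal indicates esBAF inhibition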
Wnt act – Wnt/beta-catenin pathway activators, primary screen, cell-based, plate reader, single point; Wnt/beta-catenin reporter cell assay, activator; activation, % at 9.35 µM; 300,000 compounds, 1.2% hits; AID 743398, 2014; in the data active = activation above about 30%, passing the limit was not always enough; inconclusive = no clear call, values can overlap the other calls;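 note: 0% = neutral control wells and 100% = positive control wells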
SMARCA2 act – SMARCA2 (BRM) function activators, primary screen, cell-based, luminescence, high throughput | MG213 cells, MMTV-luciferase reporter, dexamethasone, overnight | AID 652017, 2013 | activation, % at 9.1 µM | 370,000 compounds, 1% hits; in the data active = activation above about 7.8%;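 note: 0% = vehicle wells and 100% = reference activator wells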
HSF1 inhib – HSF1 inhibitors in luciferase reporter cells, primary screen, cell-based, NIH3T3, luminescence | NIH3T3-HGL HSE-luciferase, MG132-induced, luminescence 8 h; stronger effect = lower value | activity change, negative = inhibition, % at 7.5 µM (by protocol) | 300,000 compounds, 0.77% hits;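 active = more than half of replicate wells show activity change below -50%, luminescence cut by over half; inconclusive = some wells, but at most half, below -50%; inactive = no replicate well below -50%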;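 note: luciferase reports HSF-1 transcriptional activity via heat shock element; 0% = median of DMSO wells and -100% = zero luminescence signal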
MITF TRPM1 HTS – activators of MITF-driven TRPM1 promoter reporter, primary screen, cell-based, SK-MEL-5, luciferase, single point. activation, % at 12.5 µM. SK-MEL-5 TRPM1-promoter luciferase, 24 h; % of positive control, neutral wells = 0. 300,000 compounds, 0.75% hits;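 active = mean activation of at least 80% with every replicate also reaching 80%; inconclusive = mean reaches 80% but some replicate falls short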;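 note: 0% = neutral control wells and 100% = parthenolide positive control wells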
HSF-1 act – HSF-1 activators, primary screen, NIH3T3-HGL cells, MG132 stress, luminescence, single point. NIH3T3-HGL HSF-1 luciferase reporter, 8 h; 100% = twice DMSO control signal. activation, % at 9 µM. 300,000 compounds, 1.7% hits. AID 504408, 2011;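 active = mean replicate activation of at least 50% with a set share of replicates each reaching 50%; inconclusive = only one of those two conditions met; inactive = mean below 50% and too few replicates reaching it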;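 note: 0% = median of the neutral control wells and 100% = twice that signal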
* hit, by the source's call; u = inconclusive; x = not tested or not shown.

SMILES	esBAF inh	Wnt act	SMARCA2 act	HSF1 inhib	MITF TRPM1 HTS	HSF-1 act
O=C(Nc1ccc(F)cc1)c1ccc2ncsc2c1	u	20.4	3.4	-1.6	72.7	4.8
C[C@H]1CN([C@@H](C)CO)C(=O)Cc2cc(NS(=O)(=O)c3cccs3)ccc2O[C@@H]1CN(C)Cc1ccncc1	2.6	x	x	x	x	x
CO[C@H]1CN(C)C(=O)c2ccc(NS(=O)(=O)c3ccc(Cl)cc3)cc2OC[C@H](C)N(C(=O)NC(C)C)C[C@@H]1C	0.6	x	x	x	x	x
O=C(O)C1CC(c2ccccc2)=Nc2ccccc2S1 (stereo not given)	51.5*	-1.9	3.4	1.5	51.0	3.4
COc1ccc(C)cc1NC(=O)n1ncc2c(C)cccc21	-3.6	5.0	-0.8	13.5	5.8	31.6
O=C(Nc1ccc2c(c1)OCCO2)NC1(C(F)(F)F)Oc2ccccc2O1	-26.2	-8.4	-5.3	-67.3*	x	-71.7
COc1ccc(C(=O)Nc2ccccc2C(=O)Nc2ccccc2C(=O)O)cc1	u	0.2	3.5	20.5	x	u
O=C(NCc1ccncn1)[C@@H]1[C@@H](CO)[C@@H]2Cn3c(cccc3=O)[C@H]1N2CC1CC1	-1.7	x	x	x	x	x
Nc1c(C(=O)NC2CCCC2)sc2nc(-c3cccs3)ccc12	x	x	-1.2	47.7	33.0	55.7*
CCN(CC)C(=O)c1cc2c(=O)c3cc(Cl)ccc3oc2nc1C	45.2*	21.6	4.5	5.0	48.3	10.7
CCOC(=O)C1=C(c2ccccc2)O/C(=C(\C(=O)OC)C(F)(F)F)S1	-18.0	x	-3.9	-2.4	21.6	8.6
CC(=O)Nc1cccc(-c2csc(Nc3ccc(C)cn3)n2)c1	x	x	3.2	35.1	119.0*	67.2*
CC1(C)CC(=O)C(=Cc2cn(-c3ccccc3)nc2-c2ccccc2)C(=O)C1	32.2	-0.6	5.6	100.3	-10.4	147.2*
CC(=O)c1ccc(NC(=O)COc2ccc3c(c2)OCO3)cc1	-0.6	0.5	-3.1	17.2	7.8	55.8*
Cc1cc(C)c2c(N)c(C(=O)N/N=C/c3cccnc3)sc2n1	x	20.3	5.0	-3.3	x	9.7
COc1ccc(OCc2cccc(C(=O)O)c2)cc1	-86.1	x	3.7	-90.2*	-96.3	-91.2
O=S(=O)(Nc1cccc(-c2ccc(N3CCCCCC3)nn2)c1)c1ccc(C(F)(F)F)cc1	55.7*	-0.9	4.4	-10.0	51.4	-8.8
C[C@H]1CCCCO[C@@H](CN(C)CC2CCCCC2)[C@@H](C)CN([C@@H](C)CO)C(=O)c2cc(NC(=O)Nc3ccc4c(c3)OCO4)ccc2O1	1.4	x	x	x	x	x
Cc1ccccc1C(=O)c1cccn1CC(=O)NCc1ccccc1Cl	56.7*	8.5	3.0	12.9	57.2	24.7
COc1cccc(CN2CC(C(=O)NCc3ccc(C)o3)CCC2=O)c1 (stereo not given)	8.4	-0.2	2.8	59.2	-3.7	108.2*
COc1ccc(NC(=O)N[C@H]2CC[C@H](CCNC(=O)CCN3CCCCC3)O[C@H]2CO)cc1	-6.6	x	x	x	x	x
Nc1ccccc1SCC(=O)Nc1nccs1	x	0.9	5.0	7.1	-1.3	17.8
COc1ccc2nc(NC(C)=O)sc2c1	31.7	u	7.2	-6.0	39.1	-11.4
Cc1noc(C)c1NC(=O)Nc1cccc2c1O[C@H](CN(C)C(=O)Nc1c(C)noc1C)[C@H](C)CN([C@H](C)CO)C2=O	5.1	x	x	x	x	x
Nc1nc(-c2ccc3ccccc3c2)cs1	x	17.4	1.5	18.2	u	67.3*
SMILES	esBAF inh	Wnt act	SMARCA2 act	HSF1 inhib	MITF TRPM1 HTS	HSF-1 act
Cc1cc(C)c2c(N)c(C(=O)Nc3cccc(C)c3C)sc2n1	30.2	17.7	2.9	13.2	-3.9	52.4*
COCC(=O)Nc1ccc2c(c1)OC[C@H](C)N(C(=O)CC1CC1)C[C@@H](C)[C@H](OC)CN(C)C2=O	-2.7	x	x	x	x	x
COc1cc2c(cc1OC)[C@@H]1Cc3cc4c(cc3[C@H](C2)N1C)OCO4	-6.5	0.0	-1.3	-0.4	-2.8	-5.0
Cc1ccc(C(=O)Nc2cc3ccccc3oc2=O)cc1	-82.5	-10.3	1.3	-72.0*	-90.7	-74.9
C[C@@H]1CN([C@H](C)CO)C(=O)c2cc(-c3ccc(F)cc3)cnc2O[C@H]1CN(C)C(=O)Cc1ccccn1	-2.7	x	x	x	x	x
CCCCNC(=O)C1c2ccccc2Oc2ccccc21	x	-1.1	-0.9	-11.4	-0.8	-14.8
Cc1ccc(C(=O)CCC2CCCCC2=O)cc1 (stereo not given)	45.3*	-2.9	3.4	4.5	72.4	10.1
Cc1cccc(OCC(=O)O/N=C(\N)c2ccc(Cl)cc2)c1	0.6	x	x	-1.1	10.4	-4.0
CCCc1cn(CC[C@H]2CC[C@@H](NC(=O)C3CCC3)[C@H](CO)O2)nn1	-1.4	x	x	x	x	x
CCOc1ccc(CN(C)C(=O)CNC(=O)c2ccc3ccccc3c2)cc1OC	-3.7	-1.4	-0.6	21.2	-9.8	84.2*
Cc1ccc(C(=O)Nc2ccc3c(c2)OCO3)o1	48.2*	x	3.2	13.9	13.2	16.9
O=[N+]([O-])c1ccc(Cl)c(S(=O)(=O)Nc2ccc(-c3ccc(N4CCOCC4)nn3)cc2)c1	14.6	5.2	0.6	-0.6	4.4	2.3
CC(C)C(=O)N1CCC1(C)C(=O)Nc1cc(-c2ccccc2)nn1C (stereo not given)	49.9*	10.7	4.0	x	x	x
O=C(Nc1ccc(F)c(Cl)c1)c1cc(-c2ccco2)on1	-1.3	37.5*	-1.4	-0.2	22.5	6.8
CCCN(C)C[C@H]1Oc2cc(C#CC(C)(C)O)ccc2S(=O)(=O)N([C@H](C)CO)C[C@H]1C	-3.6	x	x	x	x	x
COc1ccc(-c2nnc(SCC(=O)/C(C#N)=C(\C)N)o2)cc1	-39.8	x	1.6	62.9	29.2	80.7*
Cc1nn(-c2ccccc2)c2sc(C(=O)NC3CC3)cc12	47.4*	x	2.7	2.8	x	18.6
CO[C@H]1CN(C)C(=O)c2ccc(NC(=O)Cc3ccccc3)cc2OC[C@H](C)N(C(=O)c2ccccc2F)C[C@H]1C	1.9	x	x	x	x	x
N#Cc1ccsc1NC(=O)COC(=O)c1ccc(NC(N)=O)cc1	47.6*	18.4	4.1	19.2	87.2*	35.1
CCCn1c(=O)c(C(=O)Nc2ncccc2C)c(O)c2ccccc21	x	0.0	0.6	-36.2	-11.1	-45.6
Cc1c(C(=O)c2ccc(Cl)c(Cl)c2)cnc2cc3c(cc12)OCO3	13.1	1.2	0.0	-12.9	x	-4.6
CCOC(=O)C(C)Oc1cc(Cl)c(C=O)cc1OC (stereo not given)	x	-0.4	-2.6	13.6	-0.1	51.0*

Screening results from PubChem BioAssay.
